From PubChem BioAssay (NCATS)
Inconclusive results are not listed. The source made the active and inactive calls. Calls come from the whole dose curve; as a rule, active = well fitted curve in the direction sought with a large enough effect; inconclusive = small, poorly fitted or top-dose-only effect, or another doubt; inactive = no such curve, though single readings can be large; an effect the other way counts as inactive or inconclusive. Where a SMILES comes first, the peptide text is derived from it. Bridges are numbered along the chain shown (N, C = ends). [ ]: non-standard residue; d: D form. hArg = N=C(N)NCCCC[C@H](N)C(=O)O; Mpa = O=C(O)CCS

Tests used:
C33A = assay: Primary qHTS to identify gynecologic anti-cancer compounds using libraries of approved drugs and bioactive compounds (AID 1345084); conditions: Gynecologic cancer cell panel viability, ATPlite luminescence, 48 h; series mostly up to 57.5 µM; note: nearly all actives have a fitted effect of over 55% in size
Procedure, shortened: (§1)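 In this quantitative HTS, cell killing is estimated from loss of ATP-dependent luciferase light. Cells see five compound concentrations over a 48 h exposure.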

CAOV3 = assay: as above; conditions: Gynecologic cancer cell panel viability, ATPlite luminescence, 48 h; series mostly up to 57.5 µM
Procedure, shortened: as §1

CASKI = assay: as above; conditions: Gynecologic cancer cell panel viability, ATPlite luminescence, 48 h; series mostly up to 57.5 µM
Procedure, shortened: as §1

Es-2 = assay: as above; conditions: Gynecologic cancer cell panel viability, ATPlite luminescence, 48 h; series mostly up to 57.5 µM
Procedure, shortened: as §1

HeLa = assay: as above; conditions: Gynecologic cancer cell panel viability, ATPlite luminescence, 48 h; series mostly up to 57.5 µM
Procedure, shortened: as §1

Hek293T = assay: as above; conditions: Gynecologic cancer cell panel viability, ATPlite luminescence, 48 h, control line for the selectivity index; series mostly up to 57.5 µM
Procedure, shortened: as §1

JEG-3 = assay: as above; conditions: Gynecologic cancer cell panel viability, ATPlite luminescence, 48 h; series mostly up to 57.5 µM
Procedure, shortened: as §1

OV90 = assay: as above; conditions: Gynecologic cancer cell panel viability, ATPlite luminescence, 48 h; series mostly up to 57.5 µM
Procedure, shortened: as §1

PA-1 = assay: as above; conditions: Gynecologic cancer cell panel viability, ATPlite luminescence, 48 h; series mostly up to 57.5 µM
Procedure, shortened: as §1

SKOV3 = assay: as above; conditions: Gynecologic cancer cell panel viability, ATPlite luminescence, 48 h; series mostly up to 57.5 µM
Procedure, shortened: as §1

Tov-21-G = assay: as above; conditions: Gynecologic cancer cell panel viability, ATPlite luminescence, 48 h; series mostly up to 57.5 µM
Procedure, shortened: as §1

Tov112D = assay: as above; conditions: Gynecologic cancer cell panel viability, ATPlite luminescence, 48 h; series mostly up to 57.5 µM
Procedure, shortened: as §1

[1] = Drug repurposing screens with cells derived from glioblastoma tumor samples (AID 1345199); conditions: GBM patient neurospheres viability, ATP luminescence, 48 h; note: nearly all actives have a fitted effect of over 40% in size
Procedure, shortened: (§2)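 Primary testing used CD133+ neurospheres from four GBM patients, seven concentrations, 48 h exposure and ATP-based viability; confirmation added three slower-growing patient lines.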

astro = assay: as above; conditions: viability, ATP luminescence, 48 h; series mostly up to 45.9 µM
Procedure, shortened: as §2

[2] = at 45.9 µM (top of the series), tumour line B
[3] = at 45.9 µM (top of the series), tumour line D
[4] = at 46 µM (top of the series), tumour line A
[5] = at 46.1 µM (top of the series), tumour line C
[6] = at 20 µM (top of the series), tumour line C
[7] = at 21.2 µM (top of the series), tumour line B
[8] = at 21.2 µM (top of the series), tumour line D
[9] = at 21.3 µM (top of the series), tumour line A
% is set by controls: 0 for no effect and ±100 for the full control effect.

CC1(C)S[C@@H]2[C@H](N=CN3CCCCCC3)C(=O)N2[C@H]1C(=O)O
inactive: outcome (C33A) | outcome (CAOV3) | outcome (CASKI) | outcome (Es-2) | outcome (HeLa) | outcome (Hek293T) | outcome (JEG-3) | Potency (OV90) | outcome (PA-1) | outcome (SKOV3) | outcome (Tov-21-G) | outcome (Tov112D) | activity, negative = cell killing [1, 2] 0.648% | activity, negative = cell killing [1, 3] 9.1% | activity, negative = cell killing [1, 4] -11.3% | activity, negative = cell killing [1, 5] -4.3% | outcome (astro)

CCc1nnc(NS(=O)(=O)c2ccc(N)cc2)s1
inactive: outcome (C33A) | outcome (CAOV3) | outcome (CASKI) | outcome (Es-2) | outcome (HeLa) | outcome (Hek293T) | outcome (JEG-3) | Potency (OV90) | outcome (PA-1) | outcome (SKOV3) | outcome (Tov-21-G) | outcome (Tov112D) | activity, negative = cell killing [1, 2] -21.8% | activity, negative = cell killing [1, 3] -9.53% | activity, negative = cell killing [1, 4] -28.8% | activity, negative = cell killing [1, 5] -20.9% | outcome (astro)

CCOc1ccc(C(=O)OCCN(CC)CC)cc1
inactive: outcome (C33A) | outcome (CAOV3) | outcome (CASKI) | outcome (Es-2) | outcome (HeLa) | outcome (Hek293T) | outcome (JEG-3) | Potency (OV90) | outcome (PA-1) | outcome (SKOV3) | outcome (Tov-21-G) | outcome (Tov112D) | activity, negative = cell killing [1, 2] -7.64% | activity, negative = cell killing [1, 3] -13.5% | activity, negative = cell killing [1, 4] -29% | activity, negative = cell killing [1, 5] -17.9% | outcome (astro)

CN/C(=C\[N+](=O)[O-])NCCSCc1csc(CN(C)C)n1
inactive: outcome (C33A) | outcome (CAOV3) | outcome (CASKI) | outcome (Es-2) | outcome (HeLa) | outcome (Hek293T) | outcome (JEG-3) | Potency (OV90) | outcome (PA-1) | outcome (SKOV3) | outcome (Tov-21-G) | outcome (Tov112D) | activity, negative = cell killing [1, 6] -1.68% | activity, negative = cell killing [1, 7] 0.685% | activity, negative = cell killing [1, 8] -13.3% | activity, negative = cell killing [1, 9] -19.6% | outcome (astro)

CC(C)CCCC(C)CCCC(C)CCCCC(C)CCCC(C)CCCC(C)C (stereo unspecified)
inactive: outcome (C33A) | outcome (CAOV3) | outcome (CASKI) | outcome (Es-2) | outcome (HeLa) | outcome (Hek293T) | outcome (JEG-3) | Potency (OV90) | outcome (PA-1) | outcome (SKOV3) | outcome (Tov-21-G) | outcome (Tov112D) | activity, negative = cell killing [1, 2] 2.81% | activity, negative = cell killing [1, 3] 2.23% | activity, negative = cell killing [1, 4] -12.7% | activity, negative = cell killing [1, 5] 8.73% | outcome (astro)

NC(=O)[C@@H]1CSSCCC(=O)N[C@@H](CCCCN=C(N)N)C(=O)NCC(=O)N[C@@H](CC(=O)O)C(=O)N[C@@H](Cc2c[nH]c3ccccc23)C(=O)N2CCC[C@H]2C(=O)N1 ([Mpa][hArg]GDWPC-NH2; disulfide 1-7)
inactive: outcome (C33A) | outcome (CAOV3) | outcome (CASKI) | outcome (Es-2) | outcome (HeLa) | outcome (Hek293T) | outcome (JEG-3) | Potency (OV90) | outcome (PA-1) | outcome (SKOV3) | outcome (Tov-21-G) | outcome (Tov112D) | activity, negative = cell killing [1, 2] 1.12% | activity, negative = cell killing [1, 3] 4.68% | activity, negative = cell killing [1, 4] -11% | activity, negative = cell killing [1, 5] -19.2% | outcome (astro)

CC(C(=O)O)c1ccc2c(c1)Cc1cccnc1O2 (stereo unspecified)
inactive: outcome (C33A) | outcome (CAOV3) | outcome (CASKI) | outcome (Es-2) | outcome (HeLa) | outcome (Hek293T) | outcome (JEG-3) | Potency (OV90) | outcome (PA-1) | outcome (SKOV3) | outcome (Tov-21-G) | outcome (Tov112D) | activity, negative = cell killing [1, 2] 1.78% | activity, negative = cell killing [1, 3] -8.91% | activity, negative = cell killing [1, 4] -13.1% | activity, negative = cell killing [1, 5] -25.1% | outcome (astro)

CC(C)CCOC(=O)c1ccc(N(C)C)cc1
inactive: outcome (C33A) | outcome (CAOV3) | outcome (CASKI) | outcome (Es-2) | outcome (HeLa) | outcome (Hek293T) | outcome (JEG-3) | Potency (OV90) | outcome (PA-1) | outcome (SKOV3) | outcome (Tov-21-G) | outcome (Tov112D) | activity, negative = cell killing [1, 2] -5.37% | activity, negative = cell killing [1, 3] -2.75% | activity, negative = cell killing [1, 4] -50% | activity, negative = cell killing [1, 5] -13.2% | outcome (astro)

COc1ccc(-c2cc(=O)c3c(O)cc(O[C@@H]4O[C@H](CO[C@@H]5O[C@@H](C)[C@H](O)[C@@H](O)[C@H]5O)[C@@H](O)[C@H](O)[C@H]4O)cc3o2)cc1O
inactive: outcome (C33A) | outcome (CAOV3) | outcome (CASKI) | outcome (Es-2) | outcome (HeLa) | outcome (Hek293T) | outcome (JEG-3) | Potency (OV90) | outcome (PA-1) | outcome (SKOV3) | outcome (Tov-21-G) | outcome (Tov112D) | activity, negative = cell killing [1, 2] -6.79% | activity, negative = cell killing [1, 3] 0.355% | activity, negative = cell killing [1, 4] -29.8% | activity, negative = cell killing [1, 5] 3.81% | outcome (astro)

CC(C)(C)C(=O)OCOC(=O)[C@@H]1N2C(=O)[C@@H](NC(=O)[C@H](N)c3ccccc3)[C@H]2SC1(C)C
inactive: outcome (C33A) | outcome (CAOV3) | outcome (CASKI) | outcome (Es-2) | outcome (HeLa) | outcome (Hek293T) | outcome (JEG-3) | Potency (OV90) | outcome (PA-1) | outcome (SKOV3) | outcome (Tov-21-G) | outcome (Tov112D) | activity, negative = cell killing [1, 6] 0.2% | activity, negative = cell killing [1, 7] -3.35% | activity, negative = cell killing [1, 8] -17.5% | activity, negative = cell killing [1, 9] -4.53% | outcome (astro)

CC(=O)NCc1c(I)c(NC(C)=O)c(I)c(C(=O)O)c1I
inactive: outcome (C33A) | outcome (CAOV3) | outcome (CASKI) | outcome (Es-2) | outcome (HeLa) | outcome (Hek293T) | outcome (JEG-3) | Potency (OV90) | outcome (PA-1) | outcome (SKOV3) | outcome (Tov-21-G) | outcome (Tov112D) | activity, negative = cell killing [1, 2] -9.68% | activity, negative = cell killing [1, 3] -11.6% | activity, negative = cell killing [1, 4] -20.1% | activity, negative = cell killing [1, 5] -11.1% | outcome (astro)

COc1ccccc1OC(=O)Oc1ccccc1OC
inactive: outcome (C33A) | outcome (CAOV3) | outcome (CASKI) | outcome (Es-2) | outcome (HeLa) | outcome (Hek293T) | outcome (JEG-3) | Potency (OV90) | outcome (PA-1) | outcome (SKOV3) | outcome (Tov-21-G) | outcome (Tov112D) | activity, negative = cell killing [1, 2] -6.75% | activity, negative = cell killing [1, 3] -3.45% | activity, negative = cell killing [1, 4] -34.8% | activity, negative = cell killing [1, 5] -5.39% | outcome (astro)

CCOC(=O)c1cccnc1
inactive: outcome (C33A) | outcome (CAOV3) | outcome (CASKI) | outcome (Es-2) | outcome (HeLa) | outcome (Hek293T) | outcome (JEG-3) | Potency (OV90) | outcome (PA-1) | outcome (SKOV3) | outcome (Tov-21-G) | outcome (Tov112D) | activity, negative = cell killing [1, 2] -7.07% | activity, negative = cell killing [1, 3] -8.05% | activity, negative = cell killing [1, 4] -24.1% | activity, negative = cell killing [1, 5] 22.3% | outcome (astro)
